Measured values taken from ChEMBL document CHEMBL3988442, “University of Dundee, Small-Polar-MMV Screening Library” (2021).
Where “and” joins values, the source holds several entries; their conditions need not be identical. Equal entries are not always repeated. Screen size: about 34,000 compounds; about 290 (0.85%) showed an effect of 50% or more. For the sample, strong results were picked, then their nearest neighbours and some compounds at random.

System: Plasmodium falciparum
Test: Plasmodium falciparum sporozoite viability assay
Format: functional, organism-based
Set-up: scale not given: in the data most compounds retested in dose-response had high values

With `CN(C)c1ncccc1CNS(=O)(=O)c1ccc(F)cc1F` the “Percent Effect” value was 5.626%.
In the case of `CN(C)CCNc1ccc(-c2nc(-c3ccccc3F)no2)cn1`, the “Percent Effect” value (10 mM as filed; unlikely as a test dose) is reported as 80.1% and 68.27%.
In the case of `Cc1ccc(CNC2CCCN(Cc3noc(C4CC4)n3)C2)s1` (stereo not drawn), the “Percent Effect” value is reported as 14.12%.
`COc1ccc(C(=O)N(C)Cc2c(C)noc2C)cn1` was tested, and the “Percent Effect” value was 8.528%.
For `COCCC(=O)N[C@H]1CN(c2nc(C)c3c(n2)CCCC3)C[C@@H]1C1CC1`, the “Percent Effect” value (10 mM as filed; unlikely as a test dose) was 37.56% and 25.17%.
With `Cc1ccc(CNC(=O)NC(C)Cn2cccn2)cn1` (stereo not drawn) the “Percent Effect” value was 11.6%.
With `Cl.Cn1ccnc1CNC(=O)c1cnc(C2CCNCC2)cn1` the “Percent Effect” value was 2.787%.
In the case of `O=C(Nc1cc(-c2ccccc2)on1)N1CCN(CCO)CC1`, the “Percent Effect” value (10 mM as filed; unlikely as a test dose) is reported as 64.88% and 38.14%.
In the case of `Cc1nc[nH]c1CN1CCCN(c2nc3ccccc3s2)CC1`, the “Percent Effect” value (10 mM as filed; unlikely as a test dose) is reported as 2.478% and -18.14%.
`COc1ccc2cc(C(=O)N3CCCC(n4ccnc4C)C3)[nH]c2c1` (stereo not drawn) was tested, and the “Percent Effect” value was -4.765%.
In the case of `Cc1ccc(NC(=O)Cn2cc(I)cn2)cc1`, the “Percent Effect” value (10 mM as filed; unlikely as a test dose) is reported as -17.48% and -21.7% and -14.78%.
In the case of `Cc1cc(C)nc(N2CCC(CNC(=O)c3ccccn3)CC2)n1`, the “Percent Effect” value is reported as 1.904%.
With `CN(C)C(=O)CN1CCC2(CC1)CC(=O)c1c(ccc3ccccc13)O2` the “Percent Effect” value was 16.77%.
With `c1cnc(-c2nc(CN3CCC(c4ccn[nH]4)CC3)cs2)nc1` the “Percent Effect” value was 5.764%.
For `Cc1cc(Nc2ccccn2)nc(C2CCCN(CCO)C2)n1.O=CO` (stereo not drawn), the “Percent Effect” value was 9.991%.
In the case of `c1ccc(OCCN2CCC(c3nnc(-c4cccnc4)o3)CC2)cc1`, the “Percent Effect” value is reported as -3.337%.
`CCC1CN(C(=O)c2ccc(O)cn2)CCC(=O)N1Cc1ccccc1` (stereo not drawn) was tested, and the “Percent Effect” value (10 mM as filed; unlikely as a test dose) was 75.08% and 82.46%.
`NC(=O)c1ccc(CN2CCCC(O)C2)cc1` (stereo not drawn) was tested, and the “Percent Effect” value was -1.578%.
In the case of `O=C(c1ccc(-n2cccn2)nc1)N1CCC(c2ccn[nH]2)C1` (stereo not drawn), the “Percent Effect” value is reported as -0.6869%.
For `CCc1ncc(CN(C)C2CCN(C(C)C)CC2)cn1.O=C(O)CC(O)(CC(=O)O)C(=O)O`, the “Percent Effect” value was 7.243%.
With `Cc1ccc(NS(=O)(=O)c2cc3c(c(C(=O)O)c2)OCCO3)cc1F` the “Percent Effect” value was 6.057%.
`c1ccc(CCN2CCc3c(ncn3C3CC3)C2)nc1` was tested, and the “Percent Effect” value (10 mM as filed; unlikely as a test dose) was 67.57% and 58.81%.
`CC(C)CN1C(=O)C[C@@H]2[C@@H]1CCN2Cc1cccc(C#N)c1.O=C(O)C(F)(F)F` was tested, and the “Percent Effect” value was 7.99%.
For `CN1CCN(c2cc(CNC(=O)c3ccsc3)ccn2)CC1`, the “Percent Effect” value was 4.114%.
With `O=C(Cc1ccc(F)cc1)NCCNc1cc(N2CCCC2)cnn1` the “Percent Effect” value (10 mM as filed; unlikely as a test dose) was 2.363% and 4.651%.
For `Cl.Clc1ccc(-c2ccc(C3CNCCO3)nc2)cc1` (stereo not drawn), the “Percent Effect” value (10 mM as filed; unlikely as a test dose) was 88.25% and 80.55% and 85.69%.
With `O=C(CCCc1nnc(-c2ccccc2)o1)N1CCN(C2CC2)CC1` the “Percent Effect” value was 16.07%.
In the case of `NC(=O)N1CCC2(CC1)CC(=O)N(CC1CCCO1)c1ccccc12` (stereo not drawn), the “Percent Effect” value is reported as 6.567%.
For `CCn1c(N)nc2cc(C(=O)NCc3ccccc3Cl)cnc21`, the “Percent Effect” value (10 mM as filed; unlikely as a test dose) was -6% and 9.799% and 1.435%.
For `Cc1nc(-c2nnc[nH]2)sc1C(=O)N1CCCC1c1ccsc1` (stereo not drawn), the “Percent Effect” value was 7.018%.
`Cc1ccnc(NC(=O)c2ccc(Cl)o2)c1` was tested, and the “Percent Effect” value (10 mM as filed; unlikely as a test dose) was 72.69% and 57.82%.
`CC(C)(C)n1ncc2c1CCCC2NCc1ccc2c(c1)CCO2` (stereo not drawn) was tested, and the “Percent Effect” value (10 mM as filed; unlikely as a test dose) was 65.53% and 54.34%.
`CC(O)CN1CCN(Cc2csc(-c3ncccn3)n2)CC1` (stereo not drawn) was tested, and the “Percent Effect” value (10 mM as filed; unlikely as a test dose) was 68.95% and 42.73% and 61.03%.
For `CN1CCC(c2n[nH]cc2-c2ccnc(N)c2)C1` (stereo not drawn), the “Percent Effect” value was 2.531%.
With `COc1ccc(CC(=O)N2CCCC(n3cccn3)C2)cc1F` (stereo not drawn) the “Percent Effect” value was 5.192%.
`COc1ccc(OCCc2cc(C3CNCCO3)nn2C)cc1` (stereo not drawn) was tested, and the “Percent Effect” value was 0.06458%.
`COc1cccc(-n2c(C)cc(C(=O)NC(C)(C)C(N)=O)c2C)c1` was tested, and the “Percent Effect” value was 5.357%.
With `CNS(=O)(=O)c1ccc(C(=O)N2CCCCC2c2ccc(C)cc2)o1` (stereo not drawn) the “Percent Effect” value was -0.2417%.
In the case of `Cc1ccc(C(=O)NCC(O)c2cccc(F)c2)c(=O)[nH]1` (stereo not drawn), the “Percent Effect” value is reported as -4.578%.
For `O=C(NCCNc1cc(N2CCCC2)cnn1)Nc1ccccc1F`, the “Percent Effect” value (10 mM as filed; unlikely as a test dose) was 88.21% and 92.16%.
In the case of `Cc1cccc(-c2noc([C@@H]3Cc4nc[nH]c4CN3)n2)c1`, the “Percent Effect” value (10 mM as filed; unlikely as a test dose) is reported as 77.23% and 75.76%.
`Cc1cnn(C2CCCN(C(=O)Cc3ccc(C)s3)C2)c1` (stereo not drawn) was tested, and the “Percent Effect” value was 7.18%.
In the case of `CCn1c(C2CCN(C(=O)c3cc(CC(C)C)on3)CC2)nn(C)c1=O`, the “Percent Effect” value (10 mM as filed; unlikely as a test dose) is reported as -0.7877% and 5.537%.
`CCc1ccc(-c2cc(C(F)(F)F)nc(N3CCC(N)CC3)n2)cc1` was tested, and the “Percent Effect” value (10 mM as filed; unlikely as a test dose) was 67.54% and 55.39%.
For `COc1cccc(-n2cc(CN(C)C(=O)c3cnc(O)cn3)cn2)c1`, the “Percent Effect” value (10 mM as filed; unlikely as a test dose) was 70.55% and 77.42%.
With `COc1c(CNC(c2ccccc2)c2nccn2C)c(C)nn1C` (stereo not drawn) the “Percent Effect” value was 11.35%.
For `Cc1noc(CN(CCc2ccco2)Cc2cccc(C#N)c2)n1`, the “Percent Effect” value (10 mM as filed; unlikely as a test dose) was -11.78% and -9.281%.
`NC(=O)C1CN(c2ccc(Br)cn2)CCO1` (stereo not drawn) was tested, and the “Percent Effect” value (10 mM as filed; unlikely as a test dose) was -39.17% and -33.44%.
For `Cl.Cn1ncc2c1CCCC2NCc1cccc(C(F)(F)F)c1` (stereo not drawn), the “Percent Effect” value was -3.477%.
`COc1ccc2c(c1)C(=O)NC1(CC2)CCN(Cc2ccncc2)C1` (stereo not drawn) was tested, and the “Percent Effect” value was 11.06%.
With `CC(C(=O)Nc1ccnn1C(C)C)N1CCN(Cc2ccccc2)CC1` (stereo not drawn) the “Percent Effect” value was -6.509%.
For `CCOc1ncccc1C(=O)N1CCCC1Cn1nc(C)cc1C` (stereo not drawn), the “Percent Effect” value was -1.877%.
`Cc1ncsc1CN(C)Cc1cc2c(cc1OC(F)F)OCO2` was tested, and the “Percent Effect” value (10 mM as filed; unlikely as a test dose) was 74.26% and 62.83%.
With `Cc1ccc(C2(C(=O)NCCCn3cccn3)CCOCC2)cc1` the “Percent Effect” value (10 mM as filed; unlikely as a test dose) was -25.15% and -19.39%.
`CCOC(=O)CSc1ccc(-c2nc(CC)no2)cn1` was tested, and the “Percent Effect” value (10 mM as filed; unlikely as a test dose) was 40.67% and 46.73%.
With `CCc1nn(C)c(Cl)c1CN(CCOC)Cc1cnn(C)c1` the “Percent Effect” value was -2.336%.
For `Cc1nc(C)n(C2CCCN(C(=O)CCOC(C)C)C2)n1` (stereo not drawn), the “Percent Effect” value was 5.53%.
In the case of `CC(C)c1nc(CN2CCN(Cc3ccccn3)CC2)cs1`, the “Percent Effect” value is reported as 0%.
With `OC(COCc1ccccc1)CN1CCC(c2ccn[nH]2)CC1` (stereo not drawn) the “Percent Effect” value was 8.709%.
`COC(=O)CSCc1nc(-c2ccc(Cl)cc2)no1` was tested, and the “Percent Effect” value (10 mM as filed; unlikely as a test dose) was -107.5% and -111.6%.
In the case of `COc1ccc(S(=O)(=O)NC(=O)COC2CCCCC2)cc1C`, the “Percent Effect” value is reported as -5.465%.
With `O=C(COc1coc(CN2CCOCC2)cc1=O)c1ccc(Cl)cc1` the “Percent Effect” value was -1.015%.
With `CCCc1ncc(CNC2(c3ccc(Cl)cc3)CCC2)cn1` the “Percent Effect” value was 9.707%.
For `COCCN1CCN(C(C)C(=O)Nc2ccnn2C(C)C)CC1` (stereo not drawn), the “Percent Effect” value was -4.51%.
In the case of `CC(=O)N1Cc2ccccc2CC1C(=O)Nc1cc(C)ccn1` (stereo not drawn), the “Percent Effect” value (10 mM as filed; unlikely as a test dose) is reported as 71.78% and 85.23%.
For `CN(CC1(CO)CCCC1)c1nc2c(c(=O)[nH]1)Cc1ccccc1OC2`, the “Percent Effect” value (10 mM as filed; unlikely as a test dose) was 63.62% and 42.71%.
In the case of `Cc1cccc(NC(=O)c2nn(C3CCS(=O)(=O)C3)c3c2CCCC3)n1` (stereo not drawn), the “Percent Effect” value (10 mM as filed; unlikely as a test dose) is reported as 27.72% and 25.15%.
In the case of `O=C(N[C@@H]1CC[C@@H](N2CCCC2)[C@@H]1O)c1cc2ccccc2[nH]1`, the “Percent Effect” value is reported as 4.476%.
With `CC(C)(CO)NCc1ccc(OCc2ccc3c(c2)OCCO3)cc1.Cl` the “Percent Effect” value (10 mM as filed; unlikely as a test dose) was 25.27% and 55.16%.
For `COCCOc1ccc(S(=O)(=O)Nc2cccc(O)c2F)cc1C`, the “Percent Effect” value (10 mM as filed; unlikely as a test dose) was 65.91% and 54.13%.
In the case of `O=C1NCCN2CCN(C(=O)NCCc3ccccc3)CC12` (stereo not drawn), the “Percent Effect” value (10 mM as filed; unlikely as a test dose) is reported as 64.04% and 69.93%.
With `COc1c(C2CCCN2C(=O)c2ccc3c(c2)OCO3)c(C)nn1C` (stereo not drawn) the “Percent Effect” value was 6.2%.
With `CC(=O)Nc1ncc(S(=O)(=O)Nc2cccc(C)c2)s1` the “Percent Effect” value (10 mM as filed; unlikely as a test dose) was -25.8% and -18.95%.
In the case of `O=C(Nc1ccccc1OCCc1ccccn1)N1CCOCC(O)C1` (stereo not drawn), the “Percent Effect” value is reported as 6.804%.
With `O=C(Cn1cccc2cc(-c3ccc(F)cc3)nc1-2)N1CCC(O)CC1` the “Percent Effect” value was -1.811%.
In the case of `O=C(O)c1cccc(S(=O)(=O)N2CCOc3ccccc32)c1`, the “Percent Effect” value is reported as 8.824%.
In the case of `CCc1nc(CN2CCCC(N(C)Cc3cnn(C)c3)C2)no1` (stereo not drawn), the “Percent Effect” value is reported as -6.257%.
With `CCn1ncc2c1CCCC2NCc1ccc2c(c1)OCCO2` (stereo not drawn) the “Percent Effect” value (10 mM as filed; unlikely as a test dose) was 33.22% and 25.15%.
In the case of `Cc1ccc(-c2nc(CN3CCCC3Cn3cc(C)cn3)no2)cc1` (stereo not drawn), the “Percent Effect” value is reported as -11.03%.
In the case of `CC(C)(C)NCc1ccc(OCc2ccc3c(c2)OCCO3)cc1.Cl`, the “Percent Effect” value (10 mM as filed; unlikely as a test dose) is reported as -36.62% and -27.49%.
`COc1ccc2c(c1)c(-c1nc(N(C)C)ncc1CN)cn2C` was tested, and the “Percent Effect” value was 23.78%.
`CC(C)(C)n1ncc2c1CCCC2NCc1cccc2c1OCO2` (stereo not drawn) was tested, and the “Percent Effect” value (10 mM as filed; unlikely as a test dose) was 74.58% and 37.95% and 70.91%.
In the case of `Cc1cccc(CN2C[C@@H]3[C@@H](C(=O)NCC(C)C)CCS(=O)(=O)[C@@H]3C2)c1.O=C(O)C(F)(F)F`, the “Percent Effect” value is reported as 5.351%.
`Cc1cncnc1C1CCN(CC2CC2)CC1` was tested, and the “Percent Effect” value was 1.471%.
With `CC(NC(=O)NCCCc1n[nH]c(N)c1C#N)c1ccccc1F` (stereo not drawn) the “Percent Effect” value was 14.69%.
In the case of `Cc1noc(C)c1CN(C)C(=O)NC1CCCN(S(C)(=O)=O)C1` (stereo not drawn), the “Percent Effect” value is reported as 9.671%.
With `Cc1ccc(OCc2occc2C(=O)N2CCOC(C(=O)O)C2)cc1` (stereo not drawn) the “Percent Effect” value was 16.87%.
With `Oc1nnc(-c2cccs2)c2sc(N3CCCCC3)nc12` the “Percent Effect” value (10 mM as filed; unlikely as a test dose) was 6.59% and -1.953%.
For `O=C1CCCN1Cc1nnc2n1CCN(Cc1ccco1)C2`, the “Percent Effect” value was 15.42%.
With `Cc1cccc(NC2CCN(C(=O)Nc3ccc(F)c(F)c3)CC2)n1` the “Percent Effect” value (10 mM as filed; unlikely as a test dose) was 48.63% and 63.22% and 54.45%.
With `CCOC(=O)C1CCN(C(=O)c2cnn(-c3ccc(C)cc3)c2N)CC1` the “Percent Effect” value was -31.22%.
With `COc1ccccc1CN(Cc1nc(CC(C)C)no1)C1CC1` the “Percent Effect” value was -1.432%.
`O=C1[C@H]2CN(S(=O)(=O)C3CC3)C[C@H]2CN1CC1CC1` was tested, and the “Percent Effect” value was 4.506%.
